In PubChem BioAssay (NCI):
This is part of a sample that, as a whole, favours compounds with a hit. Of some 83,000 tested, about 20% had one in any assay.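 Activity criterion: percent growth below 10, measured after cells in 96-well plates were exposed to a single compound concentration for 48 hours.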 Values without a mark were called inactive. The source made the active and inactive calls.

How the values were obtained:
Assay in all cases: NCI-60 one-dose screen, 48 h (100 = growth as untreated, 0 = no growth, -100 = all killed)
[1] = test system: HT29 colon; conditions: 10 µM unless noted
[2] = test system: SNB-75 CNS; conditions: 10 µM unless noted
[3] = test system: SNB-19 CNS; conditions: 10 µM unless noted
[4] = test system: U251 CNS; conditions: 10 µM unless noted
[5] = test system: PC-3 prostate; conditions: 10 µM unless noted
[6] = test system: SK-MEL-5 melanoma; conditions: 10 µM unless noted
[7] = test system: UACC-62 melanoma; conditions: 10 µM unless noted
[8] = test system: LOX IMVI melanoma; conditions: 10 µM unless noted
[9] = test system: SK-MEL-28 melanoma; conditions: 10 µM
[10] = test system: EKVX NSCLC; conditions: 10 µM unless noted
[11] = test system: SN12C renal; conditions: 10 µM unless noted
[12] = test system: UO-31 renal; conditions: 10 µM unless noted
[13] = test system: TK-10 renal; conditions: 10 µM unless noted
[14] = test system: ACHN renal; conditions: 10 µM unless noted
[15] = test system: CAKI-1 renal; conditions: 10 µM unless noted
[16] = test system: A498 renal; conditions: 10 µM unless noted
[17] = test system: CCRF-CEM leukemia; conditions: 10 µM unless noted
[18] = test system: MOLT-4 leukemia; conditions: 10 µM unless noted
[19] = test system: SR leukemia; conditions: 10 µM unless noted
[20] = test system: SK-MEL-2 melanoma; conditions: 10 µM unless noted

Row | SMILES | growth [1] | growth [2] | growth [3] | growth [4] | growth [5] | growth [6] | growth [7] | growth [8] | growth [9] | growth [10] | growth [11] | growth [12] | growth [13] | growth [14] | growth [15] | growth [16] | growth [17] | growth [18] | growth [19] | growth [20]
1 | O=C(Nc1ccc(N2CCNCC2)cc1)c1[nH]ncc1Nc1ncnc2sc3c(c12)CCC3 | -67.3% (active) | -99.5% (active) | -99.5% (active) | -96.5% (active) | -83.6% (active) | -97.4% (active) | -85.1% (active) | -91.4% (active) | -84.7% (active) | -86.8% (active) | -75.1% (active) | -85.6% (active) | -95.3% (active) | -99.5% (active) | -93.1% (active) | 16.9% | -32.1% (active) | -39.3% (active) | -8.96% (active) | 
2 | COc1ccc(Nc2nc(N/N=C/c3ccc(O)cc3)nc(Nc3ccc([N+](=O)[O-])cc3)n2)cc1 | 105% | 104% | 101% | 104% | 108% | 104% | 110% | 107% | 104% |  |  | 103% | 115% | 103% | 123% | 105% | 99.9% | 108% | 105% | 103%
3 | CCN(CCO)CCNc1ccc(C)c2sc3cc(Cl)ccc3c(=O)c12 | -77.3% (active) | 62.5% | 44.5% | -32.1% (active) | 21.8% | -94.3% (active) | -53.1% (active) | -94.8% (active) | -61.7% (active) | 84.4% | 37.8% | 37.5% |  | 7.81% (active) | 68% | 1.76% (active) | 14.4% | 7.65% (active) | -19.4% (active) | 
4 | Nc1nc(N)c2c(n1)NC1(C=C(O)c3ccccc31)C1=C(N2)c2ccccc2C1=O (stereo unspecified) | 125% | 169% | 103% | 103% | 107% | 108% | 110% | 94.3% | 108% | 113% | 102% | 77.1% | 142% | 96.1% | 83.8% | 109% | 97.3% | 104% | 134% | 
5 | Cc1ccc(S(=O)(=O)c2c(COC(=O)c3cccc(C)c3)c(-c3ccccc3)nn2C)cc1 | -44.5% (active) | 107% | 24.6% | -32.4% (active) | 48.5% | 77.6% | 88.7% | -22.8% (active) | -68.4% (active) |  |  | 103% | 113% | 91% | 107% | 123% | -7.63% (active) | -11.2% (active) | 1.41% (active) | 27.2%
6 | CCOC(=O)c1ccc2[nH]c(-c3ccccc3)cc(=O)c2c1 | 103% | 72.3% | 94.9% | 97.2% | 89.1% | 103% | 101% | 98.2% | 109% |  | 98.2% | 97.1% | 112% | 97.5% | 98.5% | 94.4% | 89.7% | 94% | 96% | 105%
7 | O=C(CSc1nc2ccccc2c(=O)n1-c1ccccc1)Nc1ccc(C(=O)/C=C/c2ccc(Cl)cc2)cc1 | 100% | 114% | 96.1% | 106% | 103% | 103% | 86% | 101% | 106% | 103% | 101% | 82.5% | 110% | 102% | 97.8% | 95.2% | 99.7% | 99.5% | 85.3% | 
8 | OC(CNC1CCCCC1)Cn1c2ccc(I)cc2c2cc(I)ccc21 (stereo unspecified) | 95.7% | 50.4% | 86% | 72.6% | 62.5% | 67.7% | 64.8% | 77.4% | 81.3% |  |  | 47.7% | 94.6% | 75.4% | 63.9% | 87.8% | 78.1% | 68.2% | 68.1% | 97%
9 | NNC(=O)CNC(=O)Nc1n[nH]c(=S)s1 | 95.9% | 92.1% | 106% | 105% | 95.9% | 105% | 104% | 98.1% | 106% |  | 98.1% | 73.6% | 107% | 94.4% | 98.3% | 98.3% | 93% | 89.5% | 83.3% | 97.7%
10 | Clc1ccc(Oc2ccc(Nc3ncnc4onc(-c5ccccc5)c34)cc2)c(Cl)c1 | 84.2% | 83.5% | 106% | 102% | 94.2% | 93.4% | 81% | 98.4% | 102% | 103% | 94% | 67% | 105% | 105% | 90.6% | 103% | 98.1% | 89.8% | 80.6% | 
11 | CCCCN1CCN(c2ccc3nc(-c4ccc5nc(-c6ccc(C(F)(F)F)cc6)[nH]c5c4)[nH]c3c2)CC1 | -49.5% (active) | -93.6% (active) | -91.4% (active) | -86.6% (active) | -77% (active) | 10.8% | -31.6% (active) | -89.5% (active) | -88.3% (active) | -72.4% (active) | -80.9% (active) | -82.8% (active) | -71.3% (active) | -99.5% (active) | -77.1% (active) |  | -32.6% (active) | -61% (active) | -46.8% (active) | 
12 | COc1ccc(/C=C/C(=O)c2c(C)nc3ccccc3c2/C=C/c2ccccc2)c(OC)c1 | 62.9% | 81.5% | 92.9% | 90% | 75.9% | 85.7% | 62.1% | 83.8% | 108% | 76.9% | 84.3% | 61.4% | 123% | 79.5% | 55.9% | 97.3% | 76.5% | 48.6% |  | 
13 | COc1cc(C(C)n2cc(-c3ccccc3)nn2)ccc1OC1CCCCC1 (stereo unspecified) | 82.3% | 68.1% | 68.7% | 81% | 69.6% | 29.9% | 55.7% | 63.1% | 95.1% |  |  | 56.9% | 75.3% | 51.1% | 48.7% | 49.3% | 55.3% | 50.1% |  | 92.8%
14 | COc1ccc(/C=C2\SC(=Nc3ccccc3)NC2=O)cc1 | -89.2% (active) | -97.9% (active) | -50% (active) | -90.1% (active) | -73.5% (active) | -97.2% (active) | -91% (active) | -82.9% (active) | -100% (active) |  | -39.9% (active) | -98.3% (active) | -92.3% (active) | -70.9% (active) |  | -92.5% (active) | -53.6% (active) | -59% (active) | -33% (active) | -84.8% (active)
15 | FC(F)(F)c1cccc(Nc2nc3ccccc3nc2Nc2cccc(C(F)(F)F)c2)c1 | -53.7% (active) | -92.3% (active) | 7.81% (active) | -34% (active) | 15.4% | -95.6% (active) | -62.6% (active) | -79.4% (active) | -85.5% (active) |  |  | -74.7% (active) | -50.1% (active) | -21.5% (active) | -1.66% (active) | 54% | -2.8% (active) | -11.2% (active) | -29.4% (active) | -62.5% (active)
16 | COc1cc(OC)cc(N2C(=O)N(Cc3ccc(C(C)(C)C)cc3)c3ccccc3S2(=O)=O)c1 | 93.7% | 73.9% | 94.7% | 95.9% | 84.4% | 85.8% | 90.6% | 85.1% | 91.9% |  | 86.1% | 54% | 97.8% | 81.2% |  | 98.6% | 84.7% | 93.3% | 41.8% | 88.5%
17 | CSc1nc2c(c(=O)[nH]1)N=C1c3ccccc3C(=O)C1C(c1ccccc1)N2 (stereo unspecified) | 5.89% (active) | 34.3% | 39.8% | 37.5% | 54.5% | 16.1% | 37.8% | 51.9% | 54% |  | 68.7% | 70% | 67.8% | 48.7% |  | 45.3% | 29% | 20% | -35.6% (active) | 59%
